In PubChem BioAssay (NCI):
Compounds without any hit were thinned out: in the full panel of roughly 83,000, 20% have a hit.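 In brief: 96-well plates, 48 h treatment, single concentration, percent growth endpoint.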 A number with no mark means an inactive call. Activity calls are given as the source filed them. How the source made its calls: active means growth percent below 10; inactive means the rest.

System: MDA-MB-435 melanoma
Assay: NCI-60 one-dose screen, 48 h (100 = growth as untreated, 0 = no growth, -100 = all killed)
Conditions: 10 µM unless noted

| Compound | growth |
| --- | --- |
| O=C(CSc1nc2sc3c(c2c(=O)n1-c1ccc(Cl)cc1)CCCC3)NNC(=O)Nc1cccc(C(F)(F)F)c1 | 24.5% |
| CCCCN1C(=O)/C(=c2\sc3n(c2=O)C2C(NN=3)N(CC)C(=O)N2CC)c2cc(Cl)ccc21 (centres undefined) | 6.07% (active) |
| COc1cc(OC)c(C2C(Cl)C(=O)N2Nc2ncnc3ccccc23)cc1OC (centres undefined) | 96.2% |
| CC(=O)Oc1ccccc1C(=O)Nc1ccc(C(=O)/C=C/c2ccncc2)cc1 | 18.2% |
| COc1ccc(/C=C/C(=O)c2ccc(NC(=O)CSc3nnc(-c4ccc5nc(-c6ccc(Cl)cc6)[nH]c5c4)o3)cc2)cc1 | 98.1% |
| COc1cc(/C=C/C(=O)c2ccc(F)cc2)ccc1Oc1nc(NCCO)nc(N2CCOCC2)n1 | 48% |
| Cn1ccnc1C(=O)/C=C/c1ccc(NC(=O)Nc2ccc(Cl)cc2)cc1 | 75% |
| O=C(CSc1nc2sc3c(c2c(=O)n1-c1ccc(Cl)cc1)CCCC3)NNC(=O)Nc1ccc(Cl)c(C(F)(F)F)c1 | 46.8% |
| C#C[C@]1(O)CC[C@H]2[C@@H]3CC=C4c5sc(-c6ccc(F)cn6)nc5CC[C@]4(C)[C@H]3CC[C@@]21C | 18.1% |
| CC(=NNc1ncnc2ccccc12)c1ccc(S(C)(=O)=O)cc1 | 106% |
| COc1ccc(-c2cc(C(=O)N=Nc3c(O)[nH]c4ccccc34)c3ccccc3n2)cc1OC | 98.1% |
| Fc1ccc(-c2cc3nc(C(Cl)Cl)nc(-c4ccc(Cl)cc4)n3n2)cc1 | 25.8% |
| CN(C)c1ccc(/C=C2\Cc3c(F)ccc(Br)c3C2=O)cc1 | 92.7% |
| COC(=O)C1CN(S(=O)(=O)/N=C2\NC(=O)NC2=C(Cl)Cl)C1 | 107% |
| c1ccc2c(NCCCn3ccnc3)c3oc4ccccc4c3nc2c1 | 3.7% (active) |
| Fc1ccc(-c2nc(C(Cl)Cl)nc3cc(-c4ccccc4)nn23)cc1 | 3.93% (active) |
| N#Cc1c(-c2ccc(F)cc2)nc2c(C#N)c(Nc3ccccc3)nn2c1N | 95.5% |

| Compound | growth |
| --- | --- |
| C#Cc1nc(C2=C(C)C(O)CC2)cs1 (centres undefined) | 105% |
| O=C(O)CCCCCN1C(=O)/C(=C/c2ccc(O)c(O)c2)SC1=S | 103% |
| CCN1CCN(/C(=N\c2sc(-c3ccccc3)nc2-c2ccccc2)c2ccccc2)CC1 | 88% |
| CS(=O)(=O)c1ccc(-c2nc3ccccn3c2/C=N/Nc2nc(-c3ccc(Br)cc3)cs2)cc1 | 97.2% |
| CS(=O)(=O)Nc1ccc(-c2nn(-c3ccc(S(C)(=O)=O)cc3)cc2/C=C/C(=O)c2ccc(NC(=O)CO[N+](=O)[O-])cc2)cc1 | 106% |
| Clc1ccc(-c2cn3cc(Cc4ccc(Cl)c(Cl)c4)sc3n2)cc1 | 35% |
| CC(O)C(NC(=O)C1CCCN1C(=O)CNC(=O)C1CC(=O)NCC(=O)NC(Cc2c[nH]c3ccccc23)C(=O)NC(Cc2ccc(O)cc2)C(=O)NCC(=O)NC(CO)C(=O)NC(CCC(N)=O)C(=O)NC(Cc2c[nH]c3ccccc23)C(=O)N1)C(=O)NCC(=O)NC(CCC(N)=O)C(=O)NC(CCCNC(=N)N)C(=O)NC(CC(=O)O)C(=O)O (centres undefined) | 100% |
| O=C(CSc1nccc(=O)[nH]1)Nc1ccc(-c2nc3ccccc3[nH]2)cc1 | 111% |
| O=c1[nH]c2ccccc2cc1CSc1ccccc1Nc1nccc(-c2ccc(C(F)(F)F)cc2)n1 | 74.6% |
| CCOC(=O)c1c(Nc2ccccc2)nn2c(N)c(C#N)c(-c3ccc(OC)cc3)nc12 | 79% |
| COc1ccc(C(=O)/C=C/c2ccc(OCc3ccc(Cl)cc3)c(OC)c2)cc1OC | 79.4% |
| CCCCCCNC(=O)Oc1ccc(/C(=C(/C)c2ccccc2)c2ccc(OCCN3CCCCCC3)cc2)cc1 | 49.6% |
| Clc1ccc2oc3c(OCCCn4ccnc4)c4ccccc4nc3c2c1 | 64.6% |
| COc1ccc(-n2c(SCC(=O)Nc3ccc(-c4nc5ccccc5[nH]4)cc3)nc3ccccc3c2=O)cc1 | -14.4% (active) |
| Cc1cc2nc3c4cc(Cl)ccc4n(CC(=O)NCCN(C)C)c3nc2cc1C | 67.9% |
| Cc1ccc(-c2nc(C(Cl)Cl)nc3cc(-c4ccccc4)nn23)cc1 | 16.1% |
| C[C@@H]1CN(c2ccc3ncc(C#Cc4cncc(C(=O)Nc5ccc(CN6CCN(C)CC6)c(C(F)(F)F)c5)c4)n3n2)C[C@H](C)O1 | -90.1% (active) |
